G9a inh: inhibitors of human histone lysine methyltransferase G9a; Q96KQ7; actives 8.8% (n = 350,000); Potency, µM (doses to about 102 µM), inactives show at the highest dose activity, negative = inhibition, most hits filed as inhibitors; AID 504332; G9a H3K9 monomethylation, AlphaScreen, 2 h; further: on the % scale 0 is the no-effect control and ±100 the full control effect; nearly all actives have a fitted effect of over 75% in size
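Using a bead-based AlphaScreen, monomethylated H3K9 product from 2 h room-temperature reactions (G9a 20 nM, peptide 500 nM, SAM 20 uM) was detected with 0.5 ug/mL rabbit anti-H3K9me1 antibody.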
ALOX12 inh: ALOX12 (human) lipoxygenase inhibition. P18054. purified 12hLO, xylenol orange hydroperoxide absorbance. Potency, µM (doses to about 108 µM), without a hit: at the highest dose activity change, negative = inhibition, actives largely listed as inhibitors. actives 1.1% (n = 580,000). AID 1671190; further: on the % scale 0 is the no-effect control and ±100 the full control effect
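Purified human 12hLO (150 nM final) in 25 mM Hepes, 0.01% Triton X-100, pH 7.0 was preincubated 15 min at room temperature with compound. Then 40 uM arachidonic acid was added, 30 min. Hydroperoxide was read by Fe-XO absorbance ratio 573/405 nm.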
JMJD2A Tudor: blocks the human JMJD2A Tudor domain. actives 4.4% (n = 390,000). AID 504339. Potency, µM (series often up to 114 µM), for the others: at the top dose activity change, negative = inhibition, hits mostly inhibitors. O75164. AlphaScreen JMJD2A-Tudor / H3K4me3 peptide binding; further: on the % scale 0 is the no-effect control and ±100 the full control effect; nearly all actives have a fitted effect of over 50% in size
Sfp PPTase inh: Sfp phosphopantetheinyl transferase inhibition | Q9F4F7 | Biochemical Sfp PPTase activity, qHTS | Potency, µM, without a hit: largest response in the series, negative = inhibition, usual class: inhibitors | actives 3.5% (n = 310,000) | AID 1490;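 further: the enzyme is Sfp with the accession as filed and its product quenches rhodamine fluorescence; 0% = enzyme reaction without inhibitor and -100% = no enzyme wells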
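Sfp 15 nM + cpd, 15 min RT; start w/ rhodamine-CoA 5 uM, BHQ-2-YbbR 12.5 uM (final); 50 mM Hepes pH 7.6, 10 mM MgCl2, 0.01% NP-40, 0.01% BSA; read 525/598 nm at 0 and 30 min.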
BAZ2B block: inhibitors of human BAZ2B bromodomain; Potency, µM (doses to about 114 µM), for inactives: at the top dose activity change, negative = inhibition, usual class: inhibitors; AlphaScreen BAZ2B-H3K14Ac peptide displacement; actives 4.4% (n = 360,000); Q9UIF8; further: on the % scale 0 is the no-effect control and ±100 the full control effect; nearly all actives have a fitted effect of over 60% in size
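BAZ2B 50 nM plus b-H3(5-23)K14Ac 50 nM, PBS pH 7.4/0.01% Tween-20, 30 min RT; compound added (max 110 uM), 30 min RT; streptavidin donor/Ni-chelate acceptor beads 10 ug/mL final, 20 min dark; AlphaScreen read.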
HP1b chromo inh: blocks HP1-beta chromodomain binding to methylated histone tails. actives 0.56% (n = 390,000). P83916. AlphaScreen HP1-beta / biotin-H3K9me3 peptide binding. Potency, µM (top dose mostly 114 µM), without a hit: at the top dose activity change, negative = inhibition, most hits filed as inhibitors; further: nearly all actives have a fitted effect of over 70% in size
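HP1-beta protein (50 nM final) preincubated 30 min at room temperature with biotinylated H3(1-18)K9me3 peptide (50 nM) in PBS pH 7.4, 0.01% Tween-20, then compound added for 30 min. AlphaScreen streptavidin donor/nickel chelate acceptor beads (10 ug/mL final), 30 min dark, luminescence read.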
Numbers without * were called inactive; ? = inconclusive; . = no result given; [ ] = another dose, or the depositor's remark. Sampled rows, rich in hits. Any-hit rate of the full collection: about 8.7%. The call rests on the fitted dose curve; in most records, active means well fitted curve in the direction sought with a large enough effect; inconclusive means small, poorly fitted or top-dose-only effect, or another doubt; inactive means no such curve, though single readings can be large; an effect the other way counts as inactive or inconclusive. Potency means the concentration at half of the fitted maximal effect.

SMILES	G9a inh	ALOX12 inh	JMJD2A Tudor	Sfp PPTase inh	BAZ2B block	HP1b chromo inh
O=C(/C=C/c1ccccc1)c1cc2ccccc2o1	.	0%	.	.	.	.
Cc1cccc(C)c1NC(=O)CCS(=O)(=O)c1ccc2c(c1)n(C)c(=O)c(=O)n2C	0%[59 µM]	-4%	-13%	.	?	73%
O=C(NCCCN1CCCCC1)c1cccnc1N1CC2CC(C1)[C@H]1CCCC(=O)N1C2 (some centres undefined)	.	-5%	.	.	.	.
O=C(N1CCOCC1)N1CCN(c2nc(-c3ccccc3)cs2)CC1	45µM*	?	-26%	?	?	7%
Cc1cnc(NC(=O)Nc2ccc(Cl)cc2)s1	50µM*	-2%	-10%	10%	16%	22%
CCOC(=O)c1c(NC(=O)CNCCOC)sc2c1CCCC2	-2%[59 µM]	-16%	-15%[11.4 µM]	-2%	-25%	9%
COCCn1c(-c2ccc(-c3ccc([N+](=O)[O-])cc3Br)o2)nc2c1c(=O)[nH]c(=O)n2CC(C)C	35µM*	?	-20%	28µM*	-29%	21%
Cc1cc(C)c(S(=O)(=O)Nc2ccc(-c3ccc(N4CCC(C)CC4)nn3)cc2)cc1C	-24%[59 µM]	-9%	-22%	.	-16%	14%[57 µM]
CN1CCc2c(C#N)c(N3CCCCC3)nc(NCc3ccccc3)c2C1	40µM*	?	?	?	?	-17%
Nc1ccccc1SC/C=C/CSc1ccccc1N	11µM*	-16%	-18%	-30%	-22%	26%
Cc1ccc(-c2cc(C(=O)O)n[nH]2)o1	-4%[12.7 µM]	?	25µM*	-6%	-5%	14%
Cc1ccc(CN2CCc3nc(C(=O)NCc4cccc(F)c4)oc3CC2)o1	.	6%[176 µM]	.	.	.	.
COC(=O)c1c(NC(=O)CCCOc2ccc(C(C)(C)C)cc2)sc2c1C(C(=O)OC)CC2 (centres undefined)	1.4µM*	?	56µM*	.	28µM*	-24%
COc1ccc(C(=O)/C(=C/c2ccco2)c2nc3ccccc3o2)cc1	.	14µM*	.	.	.	.
Cc1ccc(S(=O)(=O)N(C)C(C)c2cc3ccccc3o2)c(C)c1 (centres undefined)	.	-5%	.	.	.	.
O=C(CC(Nc1ccccc1Cl)C(=O)OCC(=O)c1cccs1)c1ccccc1 (centres undefined)	10µM*	?	-8%	45µM*	-4%	51%
c1ccc(-c2csc(NNC3=NCCCCC3)n2)cc1	10µM*	?	-2%[11.4 µM]	40µM*	?	?
Cc1cc(SCC(=O)c2ccc(Cl)cc2)nc(=O)[nH]1	?	20µM*	?	?	-27%	-18%
COCCn1cc(C(=O)NC2CCCc3c2[nH]c2c(Cl)cccc32)c2ccccc2c1=O (centres undefined)	.	24%	.	.	.	.
COc1ccc(-c2c(C)c3cc(OS(=O)(=O)c4ccc(Cl)cc4)ccc3oc2=O)cc1	.	34%	.	.	.	.
COCCN1CC(CO)C2(CCN(C(=O)c3ccc4ncccc4c3)CC2)C1 (centres undefined)	.	50%	.	.	.	.
Oc1ccc2oc3c(c2c1/C=N/n1cnnc1)CCCC3	?	?	-12%	9%	.	29%
CCn1cc(CN2CCCC(c3nc(CCOc4cccc(C)c4)no3)C2)cn1 (centres undefined)	.	20%	.	.	.	.
COc1ccc(CCN2C(=O)c3cccnc3C2=O)cc1OC	-42%	6%	-12%	30%	79µM*	13%
COc1ccc2cc(C(c3nnnn3CCc3ccccc3)N3CCC(O)CC3)c(=O)[nH]c2c1 (centres undefined)	28%[0.501 µM]	-3%	-8%	2%	-7%	22%
O=C(Cc1ccc(N2CCCC2=O)cc1)N1CCSCC1	.	13%	.	.	.	.
CCn1c(SCC(=O)N/N=C/C=C\c2ccco2)nc2ccccc21	16µM*	?	?	10µM*	45µM*	-11%
COC(=O)c1ccccc1S(=O)(=O)N(CCCN1CCOCC1)Cc1cccs1	7.9µM*	22%	7.9µM*	4%	50µM*	?

Bioassay records as filed in PubChem BioAssay.
